Consider 14 compounds from the supplement of paper PMC8047044.

The assay has as its system Neuro-2a. In words: neurite formation score, plate-normalized to DMSO control mean 5.04 (score (0-8 scale)); higher = more or longer neurites. Conditions: 0.1 µM. On the procedure: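 Neuro-2a mouse neuroblastoma cells in PLL-coated 96-well plates were pre-treated for 1 h in DMEM(+) with each kinase inhibitor at 0.1 µM, then switched to serum-free DMEM(-) with inhibitor to induce neurite outgrowth and fixed about 2-3 h later. Three blinded observers scored neurite formation from 0 (no neurites) to 8 (long neurites on almost all cells).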
On to `Nc1nc(N)c2nc(-c3cccc(O)c3)c(-c3cccc(O)c3)nc2n1`, for which the neurite formation score came out at 3.38.
Then `CCCCCCCCCCCCCCCCOP(=O)([O-])OCC[N+](C)(C)C` [Miltefosine], with 2.58; and `CN1CCN(S(=O)(=O)c2ccc(-c3cnc(N)c(C(=O)Nc4cccnc4)n3)cc2)CC1`, with 4.75; and `COc1cc2c(Nc3ccc(NC(=O)c4ccccc4)cc3)ncnc2cc1OCCCN1CCOCC1`, with 4.58.
Then `CCn1c(N)c(C(=O)NC)c(=O)c2ccc(C#CC(C)(O)COC)nc21` (centres undefined), with 4.42.
The value for `Cc1ccc2c(Nc3ccc(Cl)cc3)nccc2c1Nc1ncccc1-c1ncnc2nc[nH]c12` [B-Raf inhibitor 1] was 4.76; that for `O=C(Nc1ccccc1C(=O)NC1CCCCNC1=O)c1cc2ccccc2s1` (centres undefined) was 3.75; that for `CCOc1cc2ncc(C#N)c(Nc3ccc(F)c(Cl)c3)c2cc1NC(=O)/C=C/CN(C)C` [Pelitinib (EKB-569)] was 4.38.
Consider `C=CC(=O)Nc1cccc(Nc2nc(Nc3ccc(N4CCN(C(C)=O)CC4)cc3OC)ncc2C(F)(F)F)c1`, for which the neurite formation score was found to be 3.71.
On to `CNCc1ccc(-c2cc(-c3nc(-c4ccc(S(=O)(=O)C(C)C)cc4)cnc3N)on2)cc1`, for which the neurite formation score came to 3.25.
`O=C(NC(NC(=S)Nc1ccc(F)c([N+](=O)[O-])c1)C(Cl)(Cl)Cl)C(c1ccccc1)c1ccccc1` (centres undefined): the neurite formation score stood at 4.25.
The value for `CCNc1nc(Nc2cc(F)c(C(=O)N3CCOCC3)cc2OC)ncc1C(F)(F)F` was 3.75; that for `CC(=O)Nc1cccc(-n2c(=O)n(C3CC3)c(=O)c3c(Nc4ccc(I)cc4F)n(C)c(=O)c(C)c32)c1` [Trametinib DMSO solvate] was 4.92; that for `CCS(=O)(=O)c1cccc(-c2cc(C(=O)NC3CCN(C)CC3)c(C)c3[nH]c4ncc(C)cc4c23)c1` was 4.58.
